In experiment [1] the target is Serine/threonine-protein kinase PAK 6 (Homo sapiens) (UniProt Q9NQU5). To be noted: at 1 µM.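 Note: values are mean percent inhibition of PAK6 kinase.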
Experiment [2] relates to Tyrosine-protein kinase ABL1 (Homo sapiens), P00519 [E255K]. To be noted: at 0.1 µM.
Experiment [3] shares this test system. To be noted: at 1 µM.
Experiment [4] has as its system Tyrosine-protein kinase ABL1 (Homo sapiens), P00519 [H396P]. As to conditions: at 0.1 µM.
For experiment [5] the test system is unchanged. As to conditions: at 1 µM.
For experiment [6], the system named is Tyrosine-protein kinase ABL1 (Homo sapiens), P00519 [M351T]. As to conditions: at 0.1 µM.
For experiment [7] the test system is unchanged. As to conditions: at 1 µM.
Experiment [8] relates to Tyrosine-protein kinase ABL1 (Homo sapiens), P00519 [Q252H]. To be noted: at 0.1 µM.
Experiment [9] has the same test system. As to conditions: at 1 µM.
The subject of experiment [10] is Tyrosine-protein kinase ABL1 (Homo sapiens), P00519 [T315I]. To be noted: at 0.1 µM.

Structures are written as SMILES.

Sequence of Serine/threonine-protein kinase PAK 6 (Homo sapiens) (Q9NQU5 whole entry, looked up): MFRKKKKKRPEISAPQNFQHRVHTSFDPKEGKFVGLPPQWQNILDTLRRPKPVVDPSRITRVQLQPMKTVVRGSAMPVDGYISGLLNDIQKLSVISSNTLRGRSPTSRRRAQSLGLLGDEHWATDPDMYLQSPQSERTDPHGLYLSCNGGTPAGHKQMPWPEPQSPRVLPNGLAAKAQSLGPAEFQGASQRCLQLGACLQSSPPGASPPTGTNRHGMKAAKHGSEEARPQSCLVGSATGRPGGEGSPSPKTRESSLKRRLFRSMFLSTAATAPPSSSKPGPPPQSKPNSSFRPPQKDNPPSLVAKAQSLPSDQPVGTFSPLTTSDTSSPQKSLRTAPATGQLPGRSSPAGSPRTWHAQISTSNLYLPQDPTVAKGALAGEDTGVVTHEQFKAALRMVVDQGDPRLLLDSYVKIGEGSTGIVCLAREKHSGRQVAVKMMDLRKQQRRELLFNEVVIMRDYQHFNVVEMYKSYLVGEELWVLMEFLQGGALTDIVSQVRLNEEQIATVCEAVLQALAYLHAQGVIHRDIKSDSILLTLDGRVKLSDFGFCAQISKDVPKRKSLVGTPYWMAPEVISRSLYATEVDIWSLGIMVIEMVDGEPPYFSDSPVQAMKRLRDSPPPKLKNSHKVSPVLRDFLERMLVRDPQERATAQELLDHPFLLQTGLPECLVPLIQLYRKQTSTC

On to `Cc1ccc2c(-c3ccnc(Nc4ccc5c(c4)OCCO5)n3)c(-c3ccc(C(F)(F)F)cc3)nn2n1`, for which the inhibition is 10.7% in experiment [1]; 2.27% in experiment [2]; 3.32% in experiment [3]; 2.14% in experiment [4]; 3.45% in [5]; 0.52% in experiment [6]. Also, the inhibition in experiment [7] worked out at 3.13%; in experiment [8] it was 1.51%; in experiment [9] it was 4.16%; in [10], 0.69%.

Regarding `COc1cc(Nc2nccc(-c3cnn4ncccc34)n2)cc(OC)c1`, the inhibition in experiment [1] was -1.82%; in [2], 6.96%; in [3], 46%; in experiment [4], 11.9%; in experiment [5] it was 59.5%; in experiment [6], 13.7%. Besides, the inhibition came to 63.4% in experiment [7], 18% in experiment [8], 68.6% in experiment [9] and 5.15% in [10].

Regarding `C[C@@H](Oc1cc(-n2cnc3ccc(OC[C@@H](O)CO)cc32)sc1C(N)=O)c1ccccc1Cl`, the inhibition in experiment [1] is -6.36%; in experiment [2], 0.24%; in experiment [3], 5.92%; in experiment [4] it was 0%; in experiment [5], 9.51%; in experiment [6], 1.32%. For the same compound, the inhibition in experiment [7] is 8.84%; in [8], -1.76%; in [9] it was 8.32%; in [10], -0.17%.

For `CN(C)C(=O)O[C@H]1CN[C@H](C#Cc2cc3ncnc(Nc4ccc(OCc5cccc(F)c5)c(Cl)c4)c3s2)C1`, the inhibition in [1] is 7.18%; in experiment [2], 2%; in experiment [3], 3.31%; in experiment [4] it was 2.06%; in [5] it was -0.36%; in [6] it was 0.95%. Moreover, the inhibition in experiment [7] is 0.49%; in experiment [8] it was 4.6%; in experiment [9], 3.58%; in [10], 2.75%.

As for `COc1cccc(-n2ncc3c(N/N=C/c4ccc(C)cc4)ncnc32)c1`, the inhibition in experiment [1] was -8.44%; in [2], 18.9%; in [3], 65.3%; in experiment [4], 28.1%; in experiment [5], 73.5%; in experiment [6], 25.4%. Further, the inhibition in [7] came to 73.7%; in experiment [8], 37.6%; in experiment [9] it was 81.4%; in experiment [10], 5.28%.

In the case of `NS(=O)(=O)c1cccc(-c2cc3ccncc3cc2OCc2ccccc2)c1`, the inhibition in [1] was -4%; in [2] it was 1.9%; in experiment [3] it was 4.18%; in experiment [4] it was 4.37%; in [5], 9.55%; in [6] it was 3.86%. Moreover, the inhibition in experiment [7] amounted to 8.19%; in experiment [8] it was 3.13%; in experiment [9] it was 6.44%; in [10], 3.3%.

As to `Nc1nccc(-c2c(-c3ccc(F)cc3)nn3cc(C(F)(F)F)ccc23)n1`, the inhibition was 5.02% in [1]; -2.06% in [2]; -1.18% in [3]; 0.65% in experiment [4]; -0.33% in experiment [5]; 1.15% in experiment [6]. In addition, the inhibition in experiment [7] was found to be 1.14%; in [8], 1.06%; in experiment [9], 0.27%; in experiment [10], 0.42%.

As for `CC(C)c1ccc(Nc2nccc(-c3cnn4ncccc34)n2)cc1`, the inhibition stood at 2.84% in [1]; 1.9% in [2]; 4.45% in experiment [3]; 3.09% in [4]; 8.88% in experiment [5]; 1.81% in experiment [6]. For the same compound, the inhibition is 10.2% in experiment [7], 2.85% in [8], 11.6% in experiment [9] and 2.34% in experiment [10].

As for `NC(=O)c1sc(-n2cnc3ccccc32)cc1OCc1ccccc1Br`, the inhibition is -4.72% in experiment [1]; 2.67% in experiment [2]; 4% in [3]; 4.21% in experiment [4]; 6.63% in experiment [5]; 0.66% in [6]. Further, the inhibition in experiment [7] stood at 3.16%; in experiment [8] it was 3.16%; in experiment [9] it was 4.86%; in [10] it was 3.2%.

`OCc1ccc(-c2nc(-c3ccccn3)c(-c3ccc4c(c3)OCO4)[nH]2)cc1`: the inhibition was 5.51% in [1]; 4% in [2]; 3.72% in [3]; 2.95% in experiment [4]; 3.25% in experiment [5]; 1.06% in experiment [6]. The inhibition in experiment [7] was found to be 2.45%; in [8], 3.06%; in experiment [9], 3.19%; in experiment [10], 1.99%.

In the case of `COc1cccc(-n2nc(C)c3c(N/N=C(\C)c4ccncc4)ncnc32)c1`, the inhibition in experiment [1] was -5.25%; in experiment [2], 1.05%; in experiment [3] it was 1.53%; in [4], 0.51%; in experiment [5] it was 4.07%; in [6] it was -0.39%. Moreover, the inhibition in experiment [7] is 4.06%; in experiment [8], 0.65%; in [9] it was 3.19%; in experiment [10] it was -2.26%.

As to `CS(=O)(=O)Nc1cccc(-c2ccc3c(NC(=O)C4CC4)n[nH]c3c2)c1`, the inhibition in experiment [1] was -4.78%; in experiment [2], 1.67%; in experiment [3], 7%; in [4], 2.46%; in [5] it was 16.8%; in [6], 3.14%. Further, the inhibition in experiment [7] was 16%; in experiment [8], 0.49%; in experiment [9] it was 7.01%; in experiment [10], 3.71%.

For `CS(=O)(=O)CCNCc1nc(-c2ccc3ncnc(Nc4ccc(OCc5cccc(C(F)(F)F)c5)cc4)c3c2)cs1`, the inhibition in [1] was -5.71%; in experiment [2] it was 0.56%; in experiment [3] it was 1.8%; in experiment [4], 2.03%; in experiment [5] it was 2.31%; in experiment [6], 1.36%. Further, the inhibition in [7] stood at 1.22%; in experiment [8] it was 1.8%; in [9] it was 1.75%; in experiment [10], 0.33%.

On to `COc1cc2ncnc(Nc3ccc(C)c(O)c3)c2cc1OC`, for which the inhibition in experiment [1] was 0.34%; in [2], 42.3%; in [3], 85.8%; in [4] it was 48.1%; in experiment [5] it was 87.4%; in [6], 42.5%. In addition, the inhibition in experiment [7] was 84.5%; in [8], 41.1%; in experiment [9] it was 81.8%; in [10] it was 16.5%.

As for `COc1cc2ncnc(Nc3ccc4c(cnn4Cc4ccccc4)c3)c2cc1OC`, the inhibition in experiment [1] was -6%; in experiment [2], 2.21%; in [3] it was 2.28%; in experiment [4], 2.93%; in experiment [5] it was 6.16%; in experiment [6], 0.94%. In addition, the inhibition in experiment [7] is 3.26%; in [8], 2.63%; in [9], 7.1%; in experiment [10], 2.91%.

For `CCS(=O)(=O)c1ccc(OC)c(Nc2nccc(N(C)c3ccc4c(C)n[nH]c4c3)n2)c1`, the inhibition is -6.63% in experiment [1]; 50.5% in [2]; 88.7% in experiment [3]; 61.1% in experiment [4]; 90.5% in experiment [5]; 54% in [6]. Further, the inhibition in [7] came to 88.3%; in experiment [8], 57.7%; in experiment [9], 89.6%; in experiment [10], 3.83%.

Consider `NS(=O)(=O)c1cccc(Nc2cc(-c3ccc(F)cc3)n[nH]2)c1`, for which the inhibition worked out at 13% in [1]; 1.07% in [2]; 8.03% in experiment [3]; 5.72% in [4]; 15.4% in experiment [5]; 2.42% in experiment [6]. Moreover, the inhibition in experiment [7] turned out to be 19.8%; in [8], 4.73%; in [9], 18.2%; in [10] it was 1.49%.

In general, inhibition refers to the change of the read-out against control, counted positive when it falls.
